Compounds without any hit were thinned out: in the full panel of roughly 79,000, 15% have a hit. Activity calls are given as the source filed them. Cut-off read from the data, not from the text of the source: active = growth inhibition above about 70%; inactive = the rest.
Legend:
[1] = NCI Yeast Anticancer Drug Screen. Data for the rad50 strain (AID 155);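 note: 0% = growth of vehicle-only cultures of the same strain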; conditions: S. cerevisiae rad50 strain growth inhibition, stronger effect = higher value
Outline: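 Relative growth inhibition (compound vs vehicle) was measured in yeast with a defined repair-gene alteration.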

[2] = NCI Yeast Anticancer Drug Screen. Data for the mec2-1 strain (AID 157); conditions: S. cerevisiae mec2-1 strain, stronger effect = higher value
Outline: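 mec2-1 yeast strain, carrying an alteration in DNA damage repair or cell cycle control, was exposed to compounds; growth inhibition was measured relative to vehicle-treated controls.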

[3] = NCI Yeast Anticancer Drug Screen. Data for the sgs1 mgt1 strain (AID 161);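 note: 0% = growth of cultures given vehicle only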; conditions: S. cerevisiae sgs1 mgt1 strain, stronger effect = higher value
Outline: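 Compounds are added to genetically altered yeast, and growth is compared with cultures given vehicle alone to give percent inhibition.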

[4] = NCI Yeast Anticancer Drug Screen. Data for the cln2 rad14 strain (AID 165);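 note: 0% = growth equal to vehicle treated cultures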; conditions: S. cerevisiae cln2 rad14 strain, stronger effect = higher value
Outline: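 Yeast carrying cln2 and rad14 alterations (cell cycle control and DNA damage repair) were exposed to compounds. Growth inhibition was measured against vehicle-treated controls.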

[5] = NCI Yeast Anticancer Drug Screen. Data for the bub3 strain (AID 167); conditions: S. cerevisiae bub3 mutant strain, stronger effect = higher value
Outline: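 Screening used yeast with an engineered genetic alteration affecting cell cycle control. Compound-exposed cultures were compared with vehicle cultures, and reduced growth was taken as inhibition.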

[6] = NCI Yeast Anticancer Drug Screen. Data for the mlh1 rad18 strain (AID 175); conditions: S. cerevisiae mlh1 rad18 strain growth inhibition, stronger effect = higher value
Outline: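 Growth inhibition of the yeast strain was measured after compound exposure and expressed relative to vehicle-treated controls. The strain carries defined defects in DNA damage repair.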

[7] = at 5.0 µM (retest, dose inferred, filed as 0.5)
[8] = at 50.0 µM (retest, dose inferred, filed as 5.0)

Measured: growth inhibition

CC12CCC3C(CC=C4CC(SC(=N)N)CCC43C)C1CCC2=O (stereo not given)
active: [3]; [8] 72% | [3]; at 50.0 µM 75.5%
inactive: [1]; [7] 0% | [1]; [8] 33% | [1]; at 50.0 µM 67.3% | [2]; [7] 5% | [2]; [8] 51% | [2]; at 50.0 µM 48.3% | [3]; [7] 21% | [4]; [7] 9% | [4]; [8] 19% | [4]; at 50.0 µM 59.7% | [5]; [7] 11% | [5]; [8] 50% | [5]; at 50.0 µM 66.8% | [6]; [7] 8% | [6]; [8] 31% | [6]; at 50.0 µM 59.6%

CC1=C2C(=CC(C)(C)[C@@H]2O)C(=O)[C@](C)(O)C12CC2
active: [1]; [8] 92% | [1]; at 50.0 µM 80.6% | [2]; [8] 96% | [2]; at 50.0 µM 89.8% | [3]; [8] 91% | [3]; at 50.0 µM 80.8% | [4]; [8] 90% | [4]; at 50.0 µM 84.8% | [6]; [8] 91% | [6]; at 50.0 µM 78.3%
inactive: [1]; [7] 44% | [2]; [7] 12% | [3]; [7] 53% | [4]; [7] 23% | [5]; [7] 12% | [5]; [8] 39% | [5]; at 50.0 µM 7.1% | [6]; [7] 35%

C#CCN1C(=O)N(CC#C)C(=O)C(CC#C)(C(CC=C)c2ccccc2)C1=O (stereo not given)
active: [1]; [8] 96% | [2]; [8] 97% | [3]; [8] 97% | [4]; [8] 95% | [5]; [8] 98% | [6]; [8] 97%
inactive: [1]; [7] 1% | [1]; at 50.0 µM 57.3% | [2]; [7] 2% | [2]; at 50.0 µM 26.6% | [3]; [7] -1% | [3]; at 50.0 µM 66.5% | [4]; [7] 16% | [4]; at 50.0 µM 58.5% | [5]; [7] 9% | [5]; at 50.0 µM 59% | [6]; [7] -23% | [6]; at 50.0 µM 53.4%

Cc1ccc2c(c1)N(CCN(CCCl)CCCl)c1c(ccc3ccccc13)S2
inactive: [1]; [7] 0% | [2]; [7] -1% | [2]; at 50.0 µM 67.2% | [3]; [7] -9% | [4]; [7] -6% | [5]; [7] -1% | [5]; at 50.0 µM 34.7% | [6]; [7] 11%
active: [1]; [8] 83% | [1]; at 50.0 µM 90.2% | [2]; [8] 87% | [3]; [8] 84% | [3]; at 50.0 µM 93.4% | [4]; [8] 79% | [4]; at 50.0 µM 75.4% | [5]; [8] 82% | [6]; [8] 84% | [6]; at 50.0 µM 91.9%

CC(C=O)[Se]c1ccccc1 (stereo not given)
inactive: [1]; [7] -2% | [1]; [8] 57% | [2]; [7] 8% | [2]; [8] 53% | [3]; [7] -3% | [4]; [7] -9% | [4]; [8] 48% | [4]; at 50.0 µM 48.6% | [5]; [7] 11% | [5]; [8] 67% | [6]; [7] 12%
active: [1]; at 50.0 µM 91.9% | [2]; at 50.0 µM 77.7% | [3]; [8] 72% | [3]; at 50.0 µM 86.2% | [5]; at 50.0 µM 86.8% | [6]; [8] 73% | [6]; at 50.0 µM 91.5%

Source: PubChem BioAssay (NCI)
